A value given as a limit tells only on which side of the number the result lay.

The Kd is the concentration at which binding is half-saturated.

The subject of one experiment is T1, PKAC-alpha.
T1 construct: gene PRKACA
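Further: kd values determined as follow-up on hits from a single-replicate KINOMEscan panel screen.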

`COc1cc2ncnc(Nc3ccc4nc(-c5ccccc5)[nH]c4c3)c2cc1OC.Cl` [GW282450]: in the experiment with PLK4, the Kd turned out to be 1.6 µM. Same read-out and setting: for `COc1ccccc1CNC(=O)c1cc(C(=O)c2ccccc2C)c[nH]1` [GSK364507] the value was over 10 µM.

Turning to `O=S(=O)(c1ccc(-c2ccnc3[nH]ccc23)cc1)N1CCCC1` [GSK846226], the Kd in the experiment with PKAC-alpha came out at 0.26 µM.

For `CC(C)(C)c1ccc(C(=O)Nc2cn3cc(Cl)ccc3n2)cc1`, in the experiment with PRKCI, the Kd is over 10 µM. Compound `Nc1ncnc2[nH]c(-c3ccccc3)nc12` [AH5015] showed a Kd in the experiment on PLK4 of over 10 µM. As for `COc1ccc(Nc2nccc(NCCNC(=O)Nc3ccccc3F)n2)cc1` [GSK1379901], the Kd in the experiment with PRKD2 is over 10000 nM.

`CN1C(=O)C(Nc2ccc(Cl)c(C(=O)O)c2)=C(c2ccc(Cl)cc2)C1=O` [SB-404290] displayed a Kd with PKN1 of over 10 µM. As to `COc1ccc2nc(-c3cccc(C)n3)nc(Nc3ccncc3)c2c1` [GSK204919], the results for the Kd in the experiment with PRKD1, with PRKD2 and in the experiment on PRKD3 were 51 nM, 34 nM and 490 nM, respectively. For `Cc1cccc(-c2nc(Nc3ccc4[nH]ncc4c3)c3ccccc3n2)n1` [GW857175] the same measures were 19 nM, 15 nM and 11 nM.

Compound `CCCc1ccc(S(=O)(=O)NC2CCN(c3ccnc(Nc4ccc(F)cc4)n3)C2)cc1` (stereo not shown) [GSK1379715] yielded a Kd with PKAC-alpha of over 10 µM. Regarding `Cc1cccc(-c2nc(C)cc(Nc3ccncc3)n2)n1` [GSK257997], the Kd worked out at 1100 nM in the experiment on PRKD2 and 1000 nM in the experiment on PRKD3.

With `Cc1cccc(-c2cc(Nc3ccncc3)c3ccccc3n2)n1` [GSK223675], the Kd in the experiment on PRKD1 was 100 nM; in the experiment on PRKD2, 300 nM; in the experiment with PRKD3, 210 nM. As for `Cc1cccc(-c2nc(Nc3ccncc3)c3ccccc3n2)n1` [GW855857], the values for the Kd in the experiment with PRKD1 and in the experiment with PRKD2 were 9.7 nM and 17 nM, respectively.

Compound `Fc1cc(Cl)ccc1Nc1ccnc2cc(-c3ccc(CN4CCCCC4)o3)ccc12` [GW560116] had a Kd with PKAC-alpha of over 10 µM. The same measure, in the same setting: for `CCn1c(-c2ccccn2)nc2cnccc21` [SB-736398] the value was over 10 µM. The compound `Cc1cccc(-c2nc(Nc3cccc(C(N)=O)c3)c3ccccc3n2)n1` [GW876019] had a Kd in the experiment with PRKD3 of 820 nM. As for `COc1cc2ncn(-c3cc(OCC4CCCO4)c(C(N)=O)s3)c2cc1OC` (stereo not shown) [GSK204607], the Kd with PLK1 is 13 nM; in the experiment with PLK2 it was 4.4 nM; in the experiment with PLK3, 40 nM; in the experiment with PRKCI, over 10 µM.

(Values after article PMC5540273 (PLoS ONE, 2017).)
